Assay outcomes as filed in PubChem BioAssay.
GAA glycogen: alters human alpha-glucosidase cleavage of glycogen; P10253; recombinant GAA, glycogen substrate, Amplex Red glucose oxidase fluorescence; Potency, µM (titrated, usually from 76.4 µM), inactives show at the highest dose activity change, negative = inhibition, usual class: inhibitors; 300,000 tested, 0.38% active;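 also: 0% = full enzyme reaction and -100% = no-enzyme basal signal; the screen sought inhibitors and activators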
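Recombinant human alpha-glucosidase (4 nM final) hydrolysed bovine liver glycogen (30 ug) for 40 min at 37 C in pH 5.0 citrate/phosphate with 0.01% Tween-20. Released glucose detected by glucose oxidase/Amplex Red, Ex 573/Em 610 nm. Compounds up to 77 uM; AC50 from Hill fits.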
PKM2 activator: increases activity of human pyruvate kinase M2; P14618; purified PKM2, Kinase-Glo ATP luminescence, activation; response scale: 0% is enzyme alone, no compound; Potency, µM (doses to about 57.5 µM), inactives show top-dose activation, hits mostly activators; 260,000 tested, 0.34% active; also: nearly all actives have a fitted effect of over 55% in size
Target sequence (P14618 whole entry, looked up): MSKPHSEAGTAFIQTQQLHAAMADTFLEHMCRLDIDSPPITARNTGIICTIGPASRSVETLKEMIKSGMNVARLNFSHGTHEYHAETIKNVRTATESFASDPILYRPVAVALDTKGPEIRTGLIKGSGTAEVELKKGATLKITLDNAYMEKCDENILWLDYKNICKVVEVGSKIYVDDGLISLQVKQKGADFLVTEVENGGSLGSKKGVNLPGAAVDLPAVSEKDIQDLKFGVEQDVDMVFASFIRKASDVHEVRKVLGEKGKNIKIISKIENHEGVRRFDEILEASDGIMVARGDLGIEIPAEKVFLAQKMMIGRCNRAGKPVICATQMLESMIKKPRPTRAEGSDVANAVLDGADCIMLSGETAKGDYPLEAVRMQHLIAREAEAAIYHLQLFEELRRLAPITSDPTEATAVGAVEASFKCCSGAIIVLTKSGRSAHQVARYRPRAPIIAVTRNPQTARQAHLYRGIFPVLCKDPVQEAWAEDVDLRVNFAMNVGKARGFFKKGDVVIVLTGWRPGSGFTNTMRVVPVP
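Purified hPK-M2 (>95%) run at intermediate activity with 0.1 mM ADP and 0.5 mM PEP in 50 mM imidazole pH 7.2, KCl, MgCl2; 1 h room temperature. ATP formed read by Kinase-Glo luminescence; normalized to uninhibited and no-enzyme controls.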
aGlu spleen mod: lysosomal alpha-glucosidase (human) modulation. human spleen homogenate, 4-MU-alpha-glucoside fluorescence. Potency, µM (highest dose often 79.9 µM), inactives show at the top dose activity change, negative = inhibition, most hits filed as inhibitors. 240,000 tested, 0.006% active. AID 2112;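 also: 0% = enzyme with vehicle and -100% = no enzyme basal signal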
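AC50 values come from Hill-equation fits of concentration-response data, normalized to no-enzyme and full-activity controls. Enzyme source: 1 ug human spleen homogenate; 1 mM fluorogenic 4-MU glucoside, pH 5.0 citrate buffer, 37 C, 40 min.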
GAA inh: alpha-glucosidase (human) inhibition. P10253. purified human GAA, 4-MU-alpha-glucoside fluorescence. Potency, µM (top dose mostly 76.9 µM), for the others: at the top dose activity change, negative = inhibition, usual class: inhibitors. 200,000 tested, 0.005% active;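 also: plate controls were uninhibited enzyme wells for no effect and no-enzyme background for full effect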
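Compounds are titrated up to 77 uM against 4 nM human enzyme. Substrate 4-methylumbelliferyl-alpha-D-pyranoside (400 uM) reacts 20 min at room temperature in pH 5.0 buffer; liberated 4-methylumbelliferone is read at 440 nm.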
GALK inhibitor: galactokinase (human) inhibition. P51570. Purified GALK, Kinase-Glo residual ATP luminescence. Potency, µM (highest dose often 57.5 µM), inactives show at the highest dose activity change, negative = inhibition, hits mostly inhibitors. 270,000 tested, 0.007% active. AID 1868
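Luminescence from leftover ATP (Ultra-Glo luciferase/luciferin) served as read-out after a 1 h room-temperature reaction of 5 nM GALK with 35 uM ATP and 100 uM galactose.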
* marks the source's active call; other numbers are inactive results; ? = inconclusive; . = no result shown; ! = a repeat was not active; [ ] = another dose, or the depositor's remark. Compounds with a hit are over-represented: about 0.63% of the library has one in this group of screens. Calls follow the shape of the dose curve; as a rule, active = well fitted curve in the direction sought with a large enough effect; inconclusive = small, poorly fitted or top-dose-only effect, or another doubt; inactive = no such curve, though single readings can be large; an effect the other way counts as inactive or inconclusive. Unless noted, % is scaled to controls: 0 for no effect and ±100 for the full control effect; potency is read from the fitted curve at half-maximal effect.

SMILES | GAA glycogen | PKM2 activator | aGlu spleen mod | GAA inh | GALK inhibitor
Cn1cnnc1SCC(=O)c1ccc(O)c(O)c1 | 6.3µM* | 15% | 4% | -3% | 4%
Cc1cc(C)c(C#N)c(SCC(=O)Nc2nonc2N)n1 | 7% | 14µM* | . | . | 2%
O=C(Nc1ccc2oc(-c3cc(Br)ccc3Cl)nc2c1)c1cc2ccccc2o1 | -5%[76.3 µM] | . | . | . | .
CCOc1ccc(NC2=C(Cl)C(=O)N(Cc3ccccc3)C2=O)cc1 | -7% | -1% | -11% | 5% | -1%
CN(c1ccc(C(=O)NCc2ccc3c(c2)OCO3)cc1)S(=O)(=O)c1ccccc1 | -13% | 16µM* | 8% | 9% | 0%
COc1cccc(OC)c1OCc1cc(C2C3CCCC=C3C(C#N)=C(N)C2(C#N)C#N)c(C)cc1C (centres undefined) | 10% | 4.5µM* | -15% | -1% | 0%
COc1cccc(CNC(=O)c2ccc(CSc3nc4ccncc4n3Cc3cccc(C)c3)cc2)c1 | -2%[76.3 µM] | . | . | . | .
CN(C)C(=O)c1ccc(NC(=O)Cn2nnnc2-c2ccccc2F)cc1 | -7%[76.3 µM] | . | . | . | .
C1CCN(C2CCN(c3nc4nonc4nc3N3CCSCC3)CC2)C1 | 2% | -6% | 6% | -10% | 4%
O=C(CN1CCN(c2ccccc2O)CC1)NC(=O)NC1CCCC1 | 4µM* | 0% | -3% | 1% | 8%
Oc1ccc(Br)cc1-c1nc2cnccn2c1NC1CCCC1 | 16µM* | 1% | -5% | 0% | -3%
O=C(O)c1cc(N=Nc2ccc(-c3ccc(N=Nc4ccc(O)c(C(=O)O)c4)cc3)cc2)ccc1O | . | . | -7% | . | .
O=C(NCCn1cc(SCc2ccc(F)cc2)c2ccccc21)c1cccs1 | -1%[76.3 µM] | . | . | . | .
Cc1cc(C(=O)NNC(=S)Nc2ccccc2)nn1C | 3.5µM* | -2% | -5% | 12% | 0%
Cc1nc(-c2ccc(S(=O)(=O)Nc3cccc(Cl)c3)cc2)co1 | . | 7.9µM* | . | . | 3%
CC1CCN(S(=O)(=O)c2ccc3c(c2)CCN3C(=O)Nc2ccccc2Br)CC1 | -1%[76.3 µM] | . | . | . | .
Cc1ccccc1-c1nc(CN2CCC(C(=O)NC(C)C)CC2)c(C)o1 | -4%[76.3 µM] | . | . | . | .
Cc1c(NC2=C(Cl)C(=O)N(c3ccccc3)C2=O)c(=O)n(-c2ccccc2)n1C | 10µM* | 1% | -3% | 0% | -4%
C/C=C\C=C/C(=O)Nc1cccc(C2=NOC3(C2)C[C@@H](C(N)=O)N(C(=O)COc2ccc(Cl)cc2)C3)c1 (some centres undefined) | -4% | 16µM* | 2% | . | -4%
COc1cc(O)ccc1-c1nc2cc(C)ccn2c1Nc1ccccc1C | 13µM* | . | . | . | .
CN(CC(=O)Nc1cccc(F)c1)S(=O)(=O)c1ccc2c(c1)n(C)c(=O)c(=O)n2C | -9%[76.3 µM] | . | . | . | .
FC(F)(F)c1cccc(NC(=S)NNC(=S)NCc2ccccc2)c1 | 12µM* | -15% | -5% | ? | 1%
CC(CC(C)(C)C)CP(=O)(O)CC(C)CC(C)(C)C (centres undefined) | . | . | -1% | . | .
COc1ccc(N2CCN(C(=O)c3nc(-c4ccc(Cl)cc4)n4c3CCCCC4)CC2)cc1 | 14%[76.3 µM] | . | . | . | .
O=C1/C(=C/c2ccc(O)c(O)c2)Oc2cc(O)ccc21 | 22µM* | 2% | -2% | . | -23%
SMILES | GAA glycogen | PKM2 activator | aGlu spleen mod | GAA inh | GALK inhibitor
Cc1ccn2c(Nc3ccc4c(c3)OCO4)c(-c3ccco3)nc2c1 | 5µM* | . | . | . | .
CCOC(=O)c1c(NC(=O)c2nc(S(C)(=O)=O)ncc2Cl)sc(C(C)=O)c1C | -3%[76.3 µM] | . | . | . | .
COc1cc(CNc2ccc3[nH]c(=O)[nH]c3c2)ccc1OCc1ccccc1F | 5.6µM* | 0% | . | . | -2%
O=C(O)CCc1ncc(C(F)(F)F)cc1Cl | 2% | 2% | -11% | -1% | -3%
CN1/C(=C\C(=O)COC(=O)c2ccc(O)c(O)c2)C(C)(C)c2ccccc21 | 10µM* | -8% | -2% | 0% | 8%
Oc1ccc(/C=N/Nc2ccc(Cl)nn2)cc1O | 6.3µM* | . | . | . | -3%
